Key:
Details in all cases: concentration: 1 μM, replicates: in singlicate; n = 1
PRKCE = system: PRKCE
PRKCH = system: PRKCH
PRKCI = system: PRKCI
PRKCQ = system: PRKCQ
PRKD1 = system: PRKD1
PRKD2 = system: PRKD2
PRKD3 = system: PRKD3
PRKG1 = system: PRKG1
PRKG2 = system: PRKG2
PRKR = system: T1, PRKR
T1 construct: gene EIF2AK2
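Also: KINOMEscan kinase panel screen.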

Row | SMILES | %Inh (PRKCE) [%] | %Inh (PRKCH) [%] | %Inh (PRKCI) [%] | %Inh (PRKCQ) [%] | %Inh (PRKD1) [%] | %Inh (PRKD2) [%] | %Inh (PRKD3) [%] | %Inh (PRKG1) [%] | %Inh (PRKG2) [%] | %Inh (PRKR) [%]
1 | Cc1nc(N(C)[C@H]2CN(C(=O)CC#N)CC[C@H]2C)c2cc[nH]c2n1 | 0 | 8 | 9 | 10 | 0 | 1 | 66 | 2 | 0 | 5
2 | CCc1ccc(-c2ccc3c(c2)-c2nn(C)cc2S(=O)(=O)N3C)cc1 | 0 | 0 | 18 | 10 | 0 | 13 | 0 | 0 | 0 | 0
3 | CN1C(=O)C(Nc2cc(Cl)c(O)c(Cl)c2)=C(c2ccc(Cl)cc2)C1=O [SB-404321] | 0 | 0 | 3 | 0 | 54 | 0 | 0 | 0 | 0 | 4
4 | COc1cc2ncn(-c3cc(OCCCc4ccccc4)c(C(N)=O)s3)c2cc1OC [GSK205189] | 0 | 0 | 13 | 19 | 0 | 23 | 0 | 0 | 0 | 0
5 | Cc1nnc(-c2ccc3ncn(-c4ccc(S(C)=O)cc4)c3c2)o1 (centres unmarked) | 3 | 4 | 0 | 3 | 0 | 35 | 0 | 0 | 13 | 0
6 | FC(F)(F)c1ccc(-c2ncn(CCCN3CCOCC3)c2-c2ccncc2)cc1 [SB-217780] | 35 | 0 | 19 | 30 | 0 | 0 | 0 | 29 | 25 | 0
7 | Nc1ncnc2c1ncn2-c1cccc(F)c1 [SKF-97560] | 3 | 0 | 22 | 20 | 0 | 10 | 9 | 0 | 10 | 0
8 | COc1cccc(C2=C(Nc3cccc(C(=O)O)c3)C(=O)NC2=O)c1 [SB-390770] | 15 | 28 | 100 | 11 | 0 | 0 | 0 | 0 | 0 | 0
9 | O=C(NCCNc1ccnc(Nc2ccc(F)cc2)n1)Nc1ccc2c(c1)OCO2 [GSK1379882] | 13 | 16 | 0 | 3 | 0 | 7 | 0 | 0 | 0 | 9
10 | COc1cc2ncn(-c3cc(OCc4ccc(S(C)(=O)=O)cc4)c(C(N)=O)s3)c2cc1OC [GW869979] | 20 | 0 | 12 | 0 | 0 | 0 | 18 | 0 | 0 | 0
11 | CCc1nc(-c2cccc(C)c2)c(-c2ccncc2)s1 | 0 | 0 | 28 | 6 | 0 | 26 | 9 | 0 | 11 | 0
12 | Cc1ccc(-c2ccc3c(ccc4sc5c(c43)NC[C@@H](C)N=C5N(C)C)n2)cn1 | 36 | 0 | 0 | 0 | 10 | 0 | 20 | 0 | 0 | 0
13 | Cc1cc(Nc2nc(-c3cccc(C)n3)nc3ccccc23)ccn1 [GW872411] | 0 | 0 | 0 | 0 | 99.4 | 99.9 | 76 | 14 | 0 | 0
14 | COC(=O)c1c(-c2ccccc2)c2cc(Br)ccc2c(=O)n1Cc1ccc(NC(=O)CCC(=O)O)cc1 | 0 | 7 | 0 | 21 | 0 | 0 | 0 | 0 | 0 | 0
15 | CC(C)(C)c1ccc(C(=O)Nc2cn3cc(-c4ccccc4)ccc3n2)cc1 | 5 | 0 | 10 | 37 | 8 | 19 | 4 | 1 | 0 | 0
16 | COc1ccc(CNC(=O)NC2CCN(c3ccnc(Nc4ccc(F)cc4)n3)C2)cc1 (centres unmarked) [GSK1379706] | 27 | 12 | 0 | 15 | 0 | 14 | 15 | 0 | 20 | 15
17 | COc1cccc(C2=C(N(C)c3ccccc3)C(=O)NC2=O)c1 [SB-334865] | 25 | 5 | 7 | 0 | 6 | 0 | 10 | 0 | 0 | 0
18 | Nc1ncnc2c1ncn2-c1cccc2ccccc12 [SKF-97184] | 5 | 5 | 22 | 0 | 0 | 0 | 0 | 0 | 0 | 0
19 | COc1cc(Nc2nccc(N3CCC(NC(=O)C4COc5ccccc5O4)C3)n2)cc(OC)c1OC (centres unmarked) [GSK1379761] | 3 | 4 | 0 | 0 | 0 | 10 | 0 | 0 | 3 | 13
20 | COc1ccc(-c2coc3ccc(-c4nnc(SCc5cccc(C#N)c5)o4)cc23)cc1 | 0 | 0 | 0 | 31 | 0 | 23 | 0 | 0 | 21 | 0
21 | Cc1nnc(-c2ccc(C)c(-c3ccc(C(=O)O)cc3)c2)o1 [GW608005] | 0 | 0 | 0 | 5 | 0 | 0 | 19 | 0 | 0 | 0

Row | SMILES | %Inh (PRKCE) [%] | %Inh (PRKCH) [%] | %Inh (PRKCI) [%] | %Inh (PRKCQ) [%] | %Inh (PRKD1) [%] | %Inh (PRKD2) [%] | %Inh (PRKD3) [%] | %Inh (PRKG1) [%] | %Inh (PRKG2) [%] | %Inh (PRKR) [%]
22 | Cc1cccc(-c2nc(Nc3ccc4c(cnn4C)c3)c3ccccc3n2)n1 [GW876731] | 15 | 0 | 0 | 0 | 99.2 | 99.6 | 90.2 | 9 | 0 | 0
23 | COC(=O)c1c(-c2ccccc2)c2cc(Br)ccc2c(=O)n1Cc1ccc(S(C)(=O)=O)cc1 | 1 | 4 | 0 | 37 | 0 | 0 | 0 | 0 | 8 | 0
24 | CCCNC(=O)Nc1ccc(Oc2ncnc3ccn(C)c23)cc1 | 3 | 13 | 0 | 22 | 0 | 0 | 0 | 0 | 0 | 0
25 | CN(C)c1cc(-c2ccc3c(N)n[nH]c3c2)nc(N)n1 [GSK2219329] | 0 | 14 | 17 | 0 | 0 | 0 | 0 | 1 | 1 | 5
26 | O=C(NCc1cccs1)c1cc(C(=O)c2c(Cl)cccc2Cl)c[nH]1 [GW823670] | 9 | 0 | 0 | 0 | 35 | 3 | 13 | 0 | 0 | 0
27 | Nc1n[nH]c2ncc(-c3ccccc3)cc12 [SB-517081] | 16 | 72 | 21 | 3 | 4 | 0 | 0 | 0 | 0 | 0
28 | C[C@@H]1CC[C@H](C(=O)NC2CCCCC2)CN1c1cc(-c2ccc3c(N)n[nH]c3c2)nc(N)n1 [GSK2291363] | 14 | 34 | 37 | 34 | 0 | 12 | 26 | 17 | 0 | 14
29 | COc1cccc(-n2cnc3c(N)ncnc32)c1 [SKF-97416] | 33 | 0 | 25 | 1 | 0 | 0 | 0 | 19 | 14 | 13
30 | CCC(=O)c1c(-c2ccccc2)c2cc(Cl)ccc2c(=O)n1Cc1cc(S(C)(=O)=O)n(CCC(C)(C)O)n1 | 0 | 3 | 23 | 37 | 1 | 4 | 0 | 0 | 21 | 0
31 | O=C(Nc1n[nH]c2nc(-c3ccccc3)c(Cl)cc12)C1CC1 [SB-734909] | 10 | 0 | 0 | 0 | 0 | 35 | 5 | 6 | 20 | 0
32 | CCC(=O)c1c(-c2ccccc2)c2cc(Cl)ccc2c(=O)n1Cc1cc(C(=O)NC2CC2)n(C)n1 | 20 | 0 | 0 | 41 | 0 | 3 | 0 | 0 | 0 | 0
33 | COc1cc2ncn(-c3cc(OCc4ccncc4)c(C(N)=O)s3)c2cc1OC [GSK336313] | 1 | 0 | 0 | 0 | 47 | 3 | 15 | 0 | 0 | 0
34 | O=C(Nc1n[nH]c2nc(-c3ccccc3)c(Br)cc12)C1CC1 [SB-708998] | 0 | 15 | 26 | 0 | 0 | 0 | 17 | 14 | 0 | 0
35 | CN1C(=O)C(Nc2ccccc2)=C(c2ccccc2)C1=O [SB-300079] | 16 | 0 | 0 | 0 | 0 | 0 | 0 | 18 | 0 | 76
36 | Fc1cccc(CSc2nnc(-c3ccc4c(c3)CCO4)o2)c1 | 0 | 0 | 3 | 15 | 0 | 12 | 0 | 0 | 26 | 0
37 | CCS(=O)(=O)c1ccc(OC)c(Nc2ncc(-c3ccc(F)cc3)o2)c1.Cl [GW591947] | 0 | 18 | 11 | 0 | 0 | 0 | 0 | 45 | 0 | 0
38 | Cl.c1ccc(Cn2cnc3cc(Nc4ncnc5ccccc45)ccc32)cc1 [GW272142] | 4 | 0 | 0 | 0 | 0 | 1 | 0 | 0 | 0 | 0
39 | Cc1ccccc1COc1cc(-n2cnc3cc(Cl)ccc32)sc1C(N)=O [GW813349] | 2 | 0 | 20 | 1 | 7 | 0 | 0 | 8 | 7 | 0
40 | COc1cc2nccc(Nc3cccc(Oc4ccccc4)c3)c2cc1OC.Cl [GW284543] | 0 | 0 | 18 | 1 | 0 | 0 | 31 | 3 | 0 | 0
41 | O=C(Nc1n[nH]c2cc(-c3ccccc3F)ccc12)C1CC1 [SB-733371] | 21 | 0 | 0 | 0 | 0 | 0 | 0 | 0 | 0 | 0

Source: article PMC5540273 (PLoS ONE, 2017)
